Data from the GenesisPotency data set.
Out of some 290,000 compounds screened, about 3,000 (1%) were called active. No stated cut-off is given here; in the data, active means inhibition mostly above about 36% (no sharp cut-off); inactive means mostly below about 34%. The full list was thinned out, with actives kept by preference.

Target: T1, Nucleotide-binding oligomerization domain-containing protein 1, Homo sapiens (UniProt Q9Y239)
T1 sequence (whole entry): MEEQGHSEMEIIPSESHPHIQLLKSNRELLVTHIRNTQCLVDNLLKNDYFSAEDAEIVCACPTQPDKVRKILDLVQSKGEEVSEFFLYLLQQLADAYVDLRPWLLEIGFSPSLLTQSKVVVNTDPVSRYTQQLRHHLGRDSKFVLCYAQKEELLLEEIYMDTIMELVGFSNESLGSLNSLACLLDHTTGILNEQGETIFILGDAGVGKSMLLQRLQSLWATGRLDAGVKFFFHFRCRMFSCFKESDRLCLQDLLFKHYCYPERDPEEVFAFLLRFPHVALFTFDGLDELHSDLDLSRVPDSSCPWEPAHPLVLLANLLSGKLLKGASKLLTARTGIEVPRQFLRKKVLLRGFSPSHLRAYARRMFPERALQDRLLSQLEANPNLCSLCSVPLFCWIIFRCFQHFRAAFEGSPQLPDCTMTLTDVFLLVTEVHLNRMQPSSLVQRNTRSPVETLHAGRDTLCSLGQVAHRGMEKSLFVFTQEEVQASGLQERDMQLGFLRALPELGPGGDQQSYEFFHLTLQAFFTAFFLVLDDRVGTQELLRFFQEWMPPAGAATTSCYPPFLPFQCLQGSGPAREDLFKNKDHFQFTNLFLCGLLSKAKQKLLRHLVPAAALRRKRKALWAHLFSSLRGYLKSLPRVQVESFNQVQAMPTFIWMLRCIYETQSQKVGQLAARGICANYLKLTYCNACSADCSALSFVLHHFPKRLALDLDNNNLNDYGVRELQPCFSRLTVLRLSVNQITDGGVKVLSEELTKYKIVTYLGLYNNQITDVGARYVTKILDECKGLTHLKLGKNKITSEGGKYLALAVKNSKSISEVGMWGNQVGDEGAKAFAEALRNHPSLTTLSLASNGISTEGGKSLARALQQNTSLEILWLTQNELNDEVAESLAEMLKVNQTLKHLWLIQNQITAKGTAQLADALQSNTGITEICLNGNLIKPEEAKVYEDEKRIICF
Experiment: NOD1 signaling inhibitors, primary screen, cell-based, luminescence, uHTS (AID 1578)

outcome, active:
O=C(N/N=C/c1ccc([N+](=O)[O-])o1)c1ccccc1NS(=O)(=O)c1cccs1
Cc1nn(-c2cccc(Cl)c2)c2nc(C(F)(F)F)[nH]c(=O)c12
Cc1nn(-c2cc(C(F)(F)F)ccc2Cl)c2nc(C(Cl)(Cl)Cl)[nH]c(=O)c12
COc1cccc(N2CCN(c3ncnc4c3cnn4-c3ccc(C)cc3C)CC2)c1
COc1ccc(-c2n(CC(=O)OC3CC(C)CCC3C(C)C)c3ccccc3[n+]2C)cc1.[Cl-] (configuration not stated)
Cc1csc(SCC(=O)Nc2cccc3nsnc23)n1
Cc1noc(C)c1CSc1nc2ccccc2nc1NS(=O)(=O)c1ccc(Cl)cc1
Cc1[nH]nc2ncc(C(=O)c3ccccc3O)cc12
Clc1ccc(CSc2nnc(-c3ccncc3)o2)cc1
Fc1ccc(CSc2nnc(-c3ccncc3)o2)cc1
O=c1cc(-c2ccccc2Cl)oc2c([N+](=O)[O-])c(O)cc(O)c12
O=C(CSc1nc2nc(-c3cccs3)cc(C(F)(F)F)c2c(=O)[nH]1)Nc1ccc(F)c(F)c1
O=C(CSc1nc2nc(-c3cccs3)cc(C(F)(F)F)c2c(=O)[nH]1)Nc1c(F)c(F)c(F)c(F)c1F
Cc1ccc(C)c(NC(=O)CSc2nc3nc(-c4cccs4)cc(C(F)(F)F)c3c(=O)[nH]2)c1
CCOc1ccccc1NC(=O)CSc1nc2nc(-c3cccs3)cc(C(F)(F)F)c2c(=O)[nH]1
COc1ccc(-c2c(C(F)(F)F)[nH]n3c(=O)cc(-c4ccccc4)nc23)cc1
O=c1cc(-c2ccccc2)nc2c(-c3ccccc3)c(C(F)(F)F)[nH]n12
CC(=O)/C=C/n1c(=S)oc2ccccc21
CC(C)CC(=O)/C=C/n1c(=S)oc2ccccc21
CCOC(=O)N1CCN(C(=O)C2CCCN(Cc3nc(-c4ccc(Cl)cc4)oc3C)C2)CC1 (configuration not stated)
CC(=O)c1c(C)[nH]c(C(=O)OCC(=O)Nc2sc3c(c2C#N)CCCC3)c1C
COc1ccccc1Nc1nc(-c2sc(NC(=O)c3ccco3)nc2C)cs1
Br.CC(=O)Nc1nc(C)c(-c2csc(Nc3ccc(O)cc3)n2)s1
CC[C@H]1CN2CCc3cc(OC)c(OC)cc3[C@@H]2C[C@@H]1C[C@H]1NCCc2cc(OC)c(OC)cc21.Cl
O=C(NC(=S)N1CCN(c2ccc(C(F)(F)F)cc2[N+](=O)[O-])CC1)c1cccs1
O=C(NC(=S)N1CCN(c2ccc(Cl)cc2[N+](=O)[O-])CC1)c1cccs1
O=C(c1ccc2c(c1)CCN2S(=O)(=O)c1ccccc1)N1CCN(c2ccc(F)cc2)CC1
COc1cc(C2CC(c3cccs3)=NN2C(=O)CCl)ccc1OC(F)F (configuration not stated)
COc1ccc(C2CC(c3cccs3)=NN2C(=O)CCl)cc1OC (configuration not stated)
O=C(COc1ccc(C(=O)c2ccccc2)cc1)Nc1cccnc1
COc1cc(OC)nc(-n2ncc(Br)c(Br)c2=O)n1
Cc1ccc(-n2ncc(Br)c(Br)c2=O)cc1
Cc1cccc(/C=C(\c2nc3ccccc3[nH]2)S(=O)(=O)c2ccccc2)c1
O=S(=O)(/C(=C/c1ccc(C(F)(F)F)cc1)c1nc2ccccc2[nH]1)c1ccccc1
CC(C)c1ccc(/C=C(\c2nc3ccccc3[nH]2)S(=O)(=O)c2ccccc2)cc1
N=C1SC(c2ccccc2)C(=O)N1c1ncc(Cc2ccccc2)s1 (configuration not stated)
N=C1SC(c2ccccc2)C(=O)N1c1ncc(Cc2ccccc2Cl)s1 (configuration not stated)
Cc1ccc(Cc2cnc(N3C(=N)SC(c4ccccc4)C3=O)s2)cc1 (configuration not stated)
CCOc1ccc2nc(SCc3ccc(CC(=O)O)cc3)c(C#N)cc2c1
CSc1nc2ccc(NS(=O)(=O)c3ccc4c(c3)OCCO4)cc2s1
Cc1nc2ccc(NS(=O)(=O)c3ccc4c(c3)OCCO4)cc2s1
Cc1nc2ccc(NS(=O)(=O)c3c(C)c(C)cc(C)c3C)cc2s1
O=C(CCl)Nc1cc(SCC(O)CO)cc([N+](=O)[O-])c1 (configuration not stated)
COc1cccc(C(=O)Nc2nc(-c3ccccc3)c(-c3ccccc3)o2)c1
COc1ccc(NC(=O)/C(Cl)=C(/Cl)S(=O)(=O)Cc2ccccc2)cn1
CC1CCc2c(sc(NC(=O)CSc3ncn[nH]3)c2C#N)C1 (configuration not stated)
COc1ccccc1-c1cc(C(F)(F)F)nc(S(=O)(=O)CCCC(=O)N2CCCCC2C)n1 (configuration not stated)
CCCC(Oc1ccc(Br)cc1)c1nc2c3cc(OC)c(OC)cc3nc(=S)n2[nH]1 (configuration not stated)
Cc1cccc(NC(=S)N/N=C/c2ccc([N+](=O)[O-])s2)c1
Cc1ccc(C(=O)O/N=C(\N)c2ccccn2)c(C)c1
O=C(NNC(=O)c1ccccc1OCc1ccc(F)cc1)c1ccccc1O
Cc1cc(Nc2nc3ccccc3nc2Cl)n(-c2ccc([N+](=O)[O-])cc2)n1
CC(C)c1ccc(-c2nnn(CCC(=O)O)n2)cc1
COc1ccc(C(=O)N/N=C(\c2ccccc2)c2ccccn2)cc1
Cc1ccc(NC(=O)c2ccccc2NS(=O)(=O)c2ccc(Cl)s2)cc1S(=O)(=O)N1CCOCC1
O=c1cc(C(F)(F)F)[nH]c2ccc(C(F)(F)F)cc12
COCCn1c(=S)[nH]c2cc(C(=O)N3CCCC(C)C3)ccc2c1=O (configuration not stated)
NC(=O)c1sc2nc3c(c(-c4ccco4)c2c1N)CCCC3
COc1cc(OC)cc(C(=O)Nc2nc(-c3ccccc3)c(-c3ccccc3)o2)c1
Cn1c(=O)[nH]c(=O)c2c1nc(N1CCC(Cc3ccccc3)CC1)n2Cc1ccccc1
Cc1cc(C)c(C)c(S(=O)(=O)N2CCN(c3ncnc4sc(C)c(C)c34)CC2)c1C
O=C(Nc1ccccc1C(=O)Nc1nnc(C(F)(F)F)s1)c1ccccc1Cl
O=C(NCc1cccnc1)/C(=C/c1ccc(-c2ccc(Cl)cc2)o1)S(=O)(=O)c1ccccc1
COCC1CCCN(C(=O)c2cc(COc3ccc4ncccc4c3)on2)C1 (configuration not stated)
Cc1ccc(S(=O)(=O)N2CCN(c3ncnc4sccc34)CC2)cc1
COc1cc(NS(=O)(=O)c2ccc3ccccc3c2)c2ncccc2c1
Cc1cc(C(=O)CSc2nc3ccccc3c(=O)n2C)c(C)n1CC1CCCO1 (configuration not stated)
NC(=O)c1sc2nc3c(c(-c4ccccc4)c2c1N)CCC3
O=C(/C(=C/c1ccc(Cl)cc1)c1nc2ccccc2[nH]1)c1cccs1
Cc1ccccc1Nc1nc(N)nc(CCl)n1
Cn1c2c(c(=O)n(C)c1=O)C(C(F)(F)F)(C(F)(F)F)N=C(c1ccc(Cl)cc1)N2
COc1ccc(C(=O)Nc2ccccc2C(=O)N/N=C/c2ccccn2)cc1OC
C=C(C)C(=O)O[C@H]1C/C(C)=C\C(=O)/C=C(\C)[C@H](O)[C@@H]2OC(=O)C(=C)[C@@H]21
O=S(=O)(c1ccc2c(c1)OCCO2)N1CCN(c2ncnc3sccc23)CC1
CCOC(=O)CC1CCCCN1C(=O)c1cc(COc2cccc3cnccc23)on1 (configuration not stated)
c1cc(-c2nnc3sc(C4CCCCC4)nn23)ccn1
O=C(NCc1ccco1)c1nc2c(nnn2Cc2ccccc2Cl)c(=O)[nH]1
O=C(COC(=O)c1ccccc1C(=O)c1ccc(Cl)c([N+](=O)[O-])c1)NC1CC1
Cn1nc([N+](=O)[O-])nc1Sc1cccc2cccnc12
CC(=O)c1cn(CCOc2cc(C)ccc2C)c2ccccc12
COc1ccccc1C(=O)Nc1nc2ccccc2[nH]1
COc1cccc(C(=O)N/N=C(/c2ccccc2)c2ccccn2)c1
O=C(Nc1ccc(N2CCN(c3ncccc3C(F)(F)F)CC2)nc1)c1cccs1
Cc1nc2ccc(NS(=O)(=O)c3ccc(F)c(C)c3)cc2[nH]1
N#Cc1c(NC(=O)CSc2ncn[nH]2)sc2c1CCCC2
CCc1ccc(-c2nc(CSCC(=O)N3CCN(c4ccccn4)CC3)c(C)o2)cc1
CCn1c(Oc2ccccc2F)nc2c1c(=O)n(C)c(=O)n2C
O=C(O)c1c(NC(=O)c2cccc3ccccc23)sc2c1CCC2
CCCCN(CC)S(=O)(=O)c1ccc(C(=O)Nc2nnc(-c3ccccc3Cl)o2)cc1
c1ccc2c(c1)ncn2-c1ccc(-c2ccnc(-c3ccncc3)n2)cc1
Cc1cnc(NC(=O)C2CC(=O)N(c3cccc(Cl)c3)C2)s1 (configuration not stated)
CC(C)(C)C1CCC2(CC1)C(C#N)=C(SCC(=O)Nc1ccccc1)NC(=O)C2C#N (configuration not stated)
COc1ccc(C(=O)Nc2nc3ccccc3s2)c(OC)c1
Cc1ccc(-c2c3c(nc4sc(C(N)=O)c(N)c24)CCC3)cc1
CCCCCCc1cc2cc(S(=O)(=O)c3ccc(F)c(Cl)c3)c(=O)oc2cc1O
O=c1c2c(nc3c(-c4cccc(Br)c4)c[nH]n13)CCCC2
O=C(CSc1cccc2cccnc12)Nc1ccc(S(=O)(=O)N2CCOCC2)cc1
COc1ccc(NS(=O)(=O)c2cccc(NC(=O)c3ccc(S(=O)(=O)N4CCCCCC4)cc3)c2)cc1
COc1ccc(CCNc2ncnc3c2oc2ccccc23)cc1OC.Cl
O=S1(=O)C=C(Sc2nc3ccccc3s2)c2ccccc21
O=C(Nc1nc(-c2ccccc2)cs1)c1ccccc1NS(=O)(=O)c1ccc(F)cc1
Oc1c(I)cc(Cl)c2cccnc12
